Pf Dd2 growth – blocks in vitro growth of P. falciparum Dd2; P. falciparum Dd2 growth, SYBR Green, 72 h; actives 4.3% (n = 120,000); AID 1347417; Potency, µM (series often up to 28.9 µM), inactives show at the top dose activity, negative = inhibition, hits mostly inhibitors; active = well fitted inhibition curve with a large enough effect;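 also: plate controls were DMSO vehicle for no effect and reference drug for full effect; nearly all actives have a fitted effect of over 65% in size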
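Infected erythrocytes (Dd2, 0.3% parasitemia, 2.5% hematocrit final) are added to compound in RPMI-1640/Albumax II medium, grown 72 h at 37C in low oxygen, then lysed with saponin/Triton-X containing SYBR Green and read by fluorescence.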
An asterisk follows results filed as active; i = inactive; [ ] = remark or other dose. Many of the other results were omitted from the sample, so hits are more common in it than they were. Potency is read from the fitted curve at half-maximal effect.

SMILES	Pf Dd2 growth
O=C(C1CCCCC1)N1C[C@@H]2C[C@H](C1)c1c(/C=C/c3ccc(Cl)cc3)ccc(=O)n1C2	i
Cc1cnc(CC2CCN(C(=O)CC3CCCC3)CC2)n1Cc1ccc(F)cc1	3.16µM*
CC(C)c1cc(C(=O)N2C[C@@H](C)[C@](O)(C3CC3)C2)nc2ncnn12	-4.5%
O=C(c1cccnc1)N1CCCC(Cc2nc(C3CCOCC3)no2)C1 (stereo not drawn)	29.6%
Fc1ccc(Cc2nc3nccc(-c4ccc5c(c4)OCCCO5)n3n2)cc1	14.1µM*
CC1=NOC2(CCN(Cc3ccccc3)CC2)C1	-10.7%[44.1 µM]
COc1cc(OC)cc(OCc2nc3c(n2Cc2ccccc2)C(=O)N(Cc2cccc(Cl)c2)CCN3)c1	7.94µM*
O=C(Cc1ccccc1Br)N1CCCN(c2cc(-c3ccc(F)cc3)[nH]n2)CC1	-2.9%
Cc1cccc(C(=O)N2CCC(C(NC(=O)CC(C)C)C(=O)N3CCCCC3)CC2)c1 (stereo not drawn)	i
Cc1ccc(-c2cc(-c3cccnc3)c3cncn3c2)cn1	i
CC(=O)N1CCC2(CC1)C(=NC1CCCC1)NC(=O)N2c1cc(F)cc(F)c1	-9.3%
CCOC(=O)c1cnc2c(ccc3ccccc32)c1Nc1ccc(OC)c(OC)c1	3.55µM*
COc1ccc(-c2nnc(SCC(=O)NCc3ccccc3)nc2-c2ccc(OC)c(OC)c2)cc1OC	8.91µM*
CN1CC(c2nc(C3CCOCC3)nn2CC(=O)O)CC1=O (stereo not drawn)	-2.2%
Cc1ccc(C2=NC3(CCN(C(=O)c4sccc4C)CC3)ON2)cc1	-1.4%
CCOCC(=O)N1C[C@@H](CO)[C@H](c2ccccn2)C1	41.6%
COCCOCC(=O)N1CCCCCCNC(=O)[C@@H]2C[C@@H](c3nc(Cc4ccccc4)no3)C[C@@H]21	i
O=c1cc(C2CC(NC3CCC4(CCNCC4)CC3)C2)nc(C2CC2)[nH]1 (stereo not drawn)	2.3%
O=C(Nc1ccc2ncnc(N3CCCCC3)c2c1)c1ccc(F)cc1F	i
CS(=O)(=O)N1CCC(OC2CCN(C(=O)NC3CCCCC3)CC2)CC1	13.2%
CC(C)n1c(C2CCN(C(=O)CN3CCCCCC3)CC2)nn(C)c1=O	-8.5%
CCc1cccc(NC(=O)c2cc3c(=O)oc4ccc(C)cc4c3s2)c1	68.2%
O=C1NCCCCCCN(C(=O)Nc2ccccc2F)[C@H]2CCCC[C@@H]12	-29.5%
Cc1ccc(C(=O)NCCn2ccn3nc(-c4cc(C)ccc4C)cc3c2=O)cc1	i
FC(F)(F)c1cccc(CN2CCOC[C@H](Oc3cnccn3)C2)c1	i
SMILES	Pf Dd2 growth
COc1ccccc1-c1ncc2c(n1)OCCN(Cc1ccc(F)cc1F)C2=O	i
COc1cccc(OCc2cc(C(=O)NC3CCOC(C)(C)C3)n[nH]2)c1 (stereo not drawn)	i
CC1Oc2ccc(NC(=O)c3ccc([N+](=O)[O-])cc3)cc2CN(Cc2ccccc2F)C1=O (stereo not drawn)	i
COc1ccc(-n2nc(C(=O)N3CCN(c4cccc(C)c4)C(C)C3)c3c4ccccc4n(C)c3c2=O)cc1 (stereo not drawn)	11.2µM*
Cc1cccc2ncc(C(=O)NCc3cc4n(n3)CCCNC4)c(=O)n12	3.0%
CS(=O)(=O)N1C[C@H]2CCN(C(=O)c3c(F)cccc3F)C[C@H]21	-18.6%
O=C(NC1CCCCC1)c1ccc(Cn2c(SCc3ccc(F)cc3)nc3cccnc32)cc1	-2.1%
CC(C)c1nc2c(c(-c3ccc(O)cc3)n1)CN(C(=O)c1cccc(Cl)c1)CC2	4.47µM*
CN(C)C[C@H]1O[C@@H](CO)[C@@H](O)[C@H]1N1CCCC1	-18.3%[44.1 µM]
Cc1ccc(-c2cc3c(=O)n(CCNC(=O)c4cnccn4)ccn3n2)cc1C	i
CC(Cc1ccncc1)Nc1nccc(-c2cnn(-c3ccccc3F)c2)n1 (stereo not drawn)	5.01µM*
O=C(CCC1N=C2c3ccccc3N=C(SCc3cccc(Cl)c3)N2C1=O)NCCc1ccccc1 (stereo not drawn)	38.0%
COc1cccc(-n2cc(CN(C)c3ncncn3)cn2)c1	0.4%
Cc1noc(C)c1S(=O)(=O)N1CCCC(Cc2nncn2CC2CC2)C1 (stereo not drawn)	10.4%
COCc1cc(C)nc2sc3c(c12)NC(c1ccc(O)c(OC)c1)N(c1ccccc1)C3=O (stereo not drawn)	-8.8%
CCCN(CCC)CCCNC(=O)c1cc2c(=O)n(C)c3ccccc3c2s1	10µM*
O=C1NC(C(=O)NCc2ccc(OC(F)(F)F)cc2)Cn2cccc21 (stereo not drawn)	i
O=C(Cc1ccc(N2CCNC2=O)cc1)N1CCC2(CC1)[C@H](O)C[C@@H]2O	-1.9%
CC(=O)N1CCC(Cc2ccc(C(=O)NCc3cn[nH]c3C)cc2)CC1	-21.2%
CCN1C(=O)c2ccccc2Sc2ccc(NC(=O)Nc3cc(C)cc(C)c3)cc21	-11.4%
O=C(Cn1cccc1-c1nc(-c2ccc3c(c2)OCO3)no1)NCc1ccc(F)cc1F	12.1%
O=C(N1CCN([S+](=O)([O-])c2ccccc2)CC1)N1CC2CC(C1)[C@H]1CCCC(=O)N1C2 (stereo partly drawn)	i
COc1ccc(CNC(=O)Cn2c(N3CCc4ccccc4C3)nc(C)cc2=O)cc1	8.91µM*
Cc1cccc(C)c1OCC(=O)N(Cc1ccco1)Cc1ccco1	14.2%
Cn1nc(-c2ccccc2F)c2cc(C(=O)NCc3cccc(Cl)c3)sc21	-8.0%
SMILES	Pf Dd2 growth
Cc1ccc(C)c(N2CCN(CCCNC(=O)Cn3ncc4c5ccccc5n(C)c4c3=O)CC2)c1	-25.5%
O=C(c1ccccc1)N1Cc2[nH]cnc2C[C@H]1c1nc(-c2ccncc2)no1	11.2µM*
Cc1noc(C)c1-c1cc(-c2ccccc2O)cn2cncc12	14.1µM*
CC(=O)Nc1ccc(CN2CCc3nc(C4CC4)nc(-c4ccc(O)cc4)c3CC2)cc1	i
Cc1cccc(OCC(O)Cn2c(=N)n(CCN3CCCCC3)c3ccccc32)c1 (stereo not drawn)	10µM*
COc1ccccc1N1CCN([C@@H]2[C@H](O)[C@H](CO)O[C@@H]2CNC(C)C)CC1	i
Oc1ccc(-c2nc(C3CC3)nc3c2CCN(Cc2ccc(OC(F)(F)F)cc2)CC3)cc1	-1.6%
COc1ccc(-n2nc(C3CCN(Cc4cccn4C)CC3)[nH]c2=O)cc1	12.6µM*
Cc1ncc(CO)c(CN2CCCCC23Cc2ccccc2CNC3=O)c1O (stereo not drawn)	-0.1%
Cc1ccc(NC(=O)CC2CCCN(c3cn[nH]c(=O)c3)C2)cc1C (stereo not drawn)	i
CCNC(=O)c1ccc(CSc2nc3ccncc3n2Cc2ccc(F)cc2)cc1	7.94µM*
CCC1(C(=O)Nc2ccc(C)c(F)c2)CCCCC(=O)N1 (stereo not drawn)	i
O=C(NCC1CC1)C1CCCN(c2nc3ncccc3o2)C1 (stereo not drawn)	12.8%[44.1 µM]
O=C1NCc2ccccc2CC12CCN(Cc1ccc(Cl)s1)C2 (stereo not drawn)	-7.0%
Cc1cccc(C(=O)N2CCc3cc(CNC(=O)c4ccco4)ccc32)c1	4.3%
Cc1cccc(-c2[nH]ncc2CN)c1	-12.4%
COc1cc(C(C(=O)O)N(C)Cc2c(C)nn(C)c2C)ccc1N (stereo not drawn)	-23.4%
COc1cc(=O)n2c(c1C(=O)Nc1ccc(F)c(Cl)c1)CCCC2	51.0%
COc1ccc(F)cc1[C@@H](NC(=O)C1=NNC(=O)CC1)C1CC(O)C1 (stereo partly drawn)	-23.1%
CCOc1ccccc1CNCc1c(C(=O)O)n(Cc2ccccc2)c2cc(OC)ccc12	-17.3%
CCn1ncc(N2CCC(NC(=O)c3cccc(OC)c3OC)CC2)cc1=O	-19.5%

Bioassay records: PubChem, National Center for Advancing Translational Sciences (NCATS)
